The values below come from PubChem BioAssay AID504339 (National Center for Advancing Translational Sciences (NCATS), 2011).

Among all 390,000 compounds or so, about 17,000 (4.4%) were called active. A call without a number means that no potency is given here. About 8% were inconclusive and are not listed. The sample holds actives, similar compounds and a random draw of the others, so the mix is not that of the screen. Unmarked numbers belong to inactive results. The call rests on the fitted dose curve; in most records, active means well fitted inhibition curve with a large enough effect; inconclusive means small, poorly fitted or top-dose-only effect; inactive means no such curve, though single readings can be large or run the other way.
Potency means the concentration at half of the fitted maximal effect.

Chain of Lysine-specific demethylase 4A (Homo sapiens) (O75164 whole entry, looked up, the tested form may be a part): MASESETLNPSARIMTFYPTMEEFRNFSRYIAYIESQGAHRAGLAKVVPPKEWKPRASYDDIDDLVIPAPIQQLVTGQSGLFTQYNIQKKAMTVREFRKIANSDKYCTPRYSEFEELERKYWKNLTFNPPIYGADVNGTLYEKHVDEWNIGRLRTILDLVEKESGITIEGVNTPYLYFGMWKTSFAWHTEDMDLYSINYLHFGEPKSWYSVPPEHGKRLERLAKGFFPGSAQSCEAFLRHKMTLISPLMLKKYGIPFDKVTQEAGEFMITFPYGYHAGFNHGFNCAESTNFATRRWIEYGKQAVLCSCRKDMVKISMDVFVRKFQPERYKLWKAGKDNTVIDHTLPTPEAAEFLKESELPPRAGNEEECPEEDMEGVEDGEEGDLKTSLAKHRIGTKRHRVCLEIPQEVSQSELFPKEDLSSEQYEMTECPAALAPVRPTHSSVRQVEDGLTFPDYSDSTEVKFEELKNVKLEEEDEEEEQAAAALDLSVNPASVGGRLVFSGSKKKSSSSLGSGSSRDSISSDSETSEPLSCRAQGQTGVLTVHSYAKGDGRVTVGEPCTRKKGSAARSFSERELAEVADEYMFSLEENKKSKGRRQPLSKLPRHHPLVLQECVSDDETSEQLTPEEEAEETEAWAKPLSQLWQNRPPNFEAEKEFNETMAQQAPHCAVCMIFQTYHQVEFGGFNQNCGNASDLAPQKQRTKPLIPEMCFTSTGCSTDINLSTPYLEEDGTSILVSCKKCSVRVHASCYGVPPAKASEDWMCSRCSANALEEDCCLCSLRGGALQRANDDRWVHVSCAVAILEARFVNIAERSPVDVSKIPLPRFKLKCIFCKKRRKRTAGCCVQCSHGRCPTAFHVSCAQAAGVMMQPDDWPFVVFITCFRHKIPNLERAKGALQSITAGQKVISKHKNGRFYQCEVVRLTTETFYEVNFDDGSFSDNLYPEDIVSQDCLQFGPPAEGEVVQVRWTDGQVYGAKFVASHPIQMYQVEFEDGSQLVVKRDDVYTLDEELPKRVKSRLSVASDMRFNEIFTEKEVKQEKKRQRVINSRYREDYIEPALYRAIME

This assay addresses Lysine-specific demethylase 4A (Homo sapiens) (UniProt O75164). Nature of the assay: qHTS Assay for Inhibitors of JMJD2A-Tudor Domain. Further: nearly all actives have a fitted effect of over 50% in size. Conditions: AlphaScreen JMJD2A-Tudor / H3K4me3 peptide binding; series mostly up to 114 µM. The text has this: JMJD2A is a jumonji-domain-containing lysine demethylase that uses Fe(II) together with 2-OG to effect oxidative demethylation of histones. Methylation is one of many […] modification that affect epigenetic transcription. […] It is proposed that the functions of JmjD2A binding to the histones, is to maintain marks after they are installed and to spread the modifications by […], establishing a self-propagating cycle for rapid methylation over a large area of chromatin. […] Thus, small molecule targeting of the JMJD2A-tudor domain interaction with its target methylhistone mark is expected to enable sophisticated experiments probing the fine regulatory pathways leading to selective demethylation of a given methyllysine locus based on the methylation state of adjacent histone marks. A quantitative high throughput AlphaScreen has been developed to identify small molecule inhibitors based on a protocol published by NCGC and SGC [4].
Although AlphaScreen has significant advantages with its utility in a variety of epigenetic target assays, the primary screening data provided in this deposition should be used with caution due to the prevalence of screening artifacts. The top compound concentration tested was high (>100uM) in this assay, which increases number of actives and potential artifacts. An AlphaScreen counterscreen is highly recommended to be run against any putative actives to eliminate non-specific artifacts. Alternatively, one can use other AlphaScreen assays in PubChem to filter out promiscuous hits.
[1] Lee, J. et al. Distinct binding modes specify the recognition of methylated histone H3K4 and H4K20 by JMJD2A-tudor. Nat Struct Mol Biol. 15(1); 109-11. 2008. PMID: 18084306
[2] Yasgar, et al. Compound Management for Quantitative High-Throughput Screening. JALA. 2008 Apr;13(2):79-89. PMID: 18496600
[3] Inglese, et al. Quantitative high-throughput screening: a titration-based approach that efficiently identifies biological activities in large chemical libraries. Proc Natl Acad Sci. 1;103(31):11473-8. 2006. PMID: 16864780
[4] Quinn et al. A homogeneous method for investigation of methyl-dependent protein-protein interactions in epigenetics. Nucleic Acids Res., 38(2):e11. 2010. PMID: […]
[5] Baell,Holloway. New substructure filters for removal of pan assay interference compounds (PAINS) from screening libraries and for their exclusion in bioassays. J Med Chem. 53(7):2719-40. 2010. PMID: 20131845
NIH Molecular Libraries Probe Production Network [MLPCN]
NIH Chemical Genomics Center [NCGC]
Structural Genomics Consortium (SGC)
To each well of a 1,536w plate, 2ul of JMJD2A-Tudor (final 100nM) and 1ul biotinylated histone peptide methylated at Lys4 [b-H3(1-18)K4me3] (final 50nM) were added in 1x PBS buffer, pH 7.4, containing 0.01% Tween-20, using a nanoliter dispenser. Formation of a protein-peptide complex proceeded at room temperature for 30 min. A Kalypsys pin-tool transferred 23nl of library compound solution in DMSO to each well. Following a 30 min incubation of the protein-peptide complex with compounds at room temperature, a mixture of 40 µg/mL each streptavidin-coated donor and nickel chelate acceptor AlphaScreen beads (final 10 µg/mL) was added in a 1ul dispense for a final volume of 4ul, followed by a brief centrifugation (1000 rpm, 1 min). Plates were incubated protected from the light for 20 min at room temperature. Microplates were then read on an EnVision multilabel plate reader using the 1,536 plate HTS AlphaScreen aperture (excitation time 80 ms, measurement time 240 ms).
On the technique in general: Quantitative high-throughput screening tests each substance at several concentrations.
As for `O=C1NC(=O)N(c2ccc(F)cc2)C(=O)/C1=C/c1ccc2c(c1)CCCN2Cc1ccccc1`, the Potency result was “inactive”.

Take `CC(C)c1ccc(-n2c(O)c(/C=N/N3CCOCC3)c(=O)[nH]c2=S)cc1`: the Potency entry was “inactive”. Still for that read-out and setting: to `O=C(N/N=C/c1c(O)n(C2CC2)c(=S)[nH]c1=O)c1ccccc1Cl` belongs 89.1 µM (active); to `CCC(C)(O)C(=O)OC1C(=O)OC2CC3C(C)=CC(=O)C(O)C3(C)C3C4(O)OCC23C1C(C)C4O` (stereo not drawn), “inactive”; to `CCC(=O)CC(c1ccc([N+](=O)[O-])cc1)c1c(O)c2ccccc2oc1=O` (stereo not drawn), “inactive”. For the compound `CCC1(CC(C)c2ccccc2)C(=O)NC(=O)NC1=O` (stereo not drawn), the Potency result is “inactive”. Take `COC(=O)C1=C(c2ccc(C(C)=O)cc2)C[C@@H]2CC[C@H]1N2C(=O)NCCNC(C)=O`: the Potency result is “inactive”. On to `CC(=O)OC1C2(CC3N4C(=O)C5(CO)SSC4(CC31O)C(=O)N5C)OC(C)C(C)(C)C2=O` (stereo not drawn), for which the Potency entry was “inactive”. Consider `Clc1cccc(Cl)c1Cl`, for which the Potency result was “inactive”. In the case of `O=C(Cc1ccccc1[N+](=O)[O-])N1CCN(Cc2ccc3c(c2)OCO3)CC1`, the Potency result was “inactive”. Consider `C[C@]12CC[C@H](O)CC1=C([N+](=O)[O-])CC1C2CC[C@@]2(C)C1CC[C@@H]2O` (stereo partly drawn), for which the Potency result is “inactive”. On to `COCCNC(=O)CN1C2CCC1CC(O)(c1cccnc1)C2` (stereo not drawn), for which the Potency entry was “inactive”.

As to `Cn1c(O)c(C=NCCN2CCNCC2)c(=O)n(C)c1=O`, the activity change, negative = inhibition is -6.87% [at 57.1 µM]. As for `CCOP(=S)(OCC)SCOC(=O)NCC(=O)OC`, the Potency entry is “inactive”.

As for `O=C(COC(=O)c1ccccc1)Nc1ccc(Cl)cc1C(=O)c1ccccc1`, the Potency result is “inactive”. Turning to `O=C(Nc1ccc(Cl)cc1C(=O)c1ccccc1)c1cc(Cl)cc(Cl)c1`, the Potency result is “inactive”. With `Nc1ccc(C(=O)N/N=C2/CN3CCC2CC3)cc1`, the Potency is 89.1 µM (active). With `CN(C)CC1Oc2ccccc2OC1(O)c1ccccc1` (stereo not drawn), the Potency result is “inactive”. For `Cn1cc(/C=C/c2nc3ccccc3c(=O)n2-c2ccccc2)c2ccccc21`, the Potency result is “inactive”. The same measure, in the same setting: to `C=CC12CN(C)[C@@H]3C4CO[C@H](C[C@H]41)[C@]1(C(=O)Nc4ccccc41)[C@@H]32` (stereo partly drawn) belongs “inactive”. As to `Cc1ccccc1N1C(=O)NC(=O)/C(=C\c2cc(C)n(C)c2C)C1=O`, the Potency result was “inactive”. The same measure, in the same setting: the result for `Cc1ccc(Oc2cnn(-c3ccccc3)c(=O)c2Br)cc1` reads “inactive”.

Turning to `O=C1NC(=O)N(Cc2ccco2)C(=O)/C1=C\c1cccn1CCOc1ccccc1`, the Potency entry was “inactive”.

Turning to `COC(=O)C1=C(c2ccc(F)cc2F)C[C@@H]2CC[C@H]1N2C(=O)NC1CC1`, the Potency result is “inactive”.

Consider `COc1ccc(CN2C(=O)NC(=O)/C(=C\c3ccc(OC)c(OC)c3OC)C2=O)cc1`, for which the Potency is 56.2 µM (active). Consider `NCCc1c[nH]c2ccc(O)cc12`, for which the Potency result was “inactive”. As to `COP(=O)(OC)C(NC(=O)c1ccc(C)cc1)C(Cl)(Cl)Cl` (stereo not drawn), the Potency result is “inactive”. On the same count and under the same terms, the result for `CN(C)C(=O)Oc1cc(OC(=O)N(C)C)cc(C(O)CNC(C)(C)C)c1` (stereo not drawn) reads “inactive”; that for `CCOc1cc(N2CCOCC2)c(OCC)cc1NC(=O)C1=NN(c2cccc(C)c2)C(=O)CC1`, 50.1 µM (active). On the same count and under the same terms, to `O=C(C1CC(=O)N(C2CCCC2)C1)N1CCC2(CC1)OCCO2` (stereo not drawn) belongs “inactive”; to `COC(=O)C1=C(c2cccc(OCc3ccccc3)c2)C[C@@H]2CC[C@H]1N2C(=O)NCc1ccc(Br)cc1`, “inactive”; to `Cc1ccc(N(C)C(=O)Oc2cccc3ccc(C)nc23)cc1`, “inactive”. In the case of `CN(C)C(=O)NC(O)C(Cl)(Cl)Cl` (stereo not drawn), the Potency entry is “inactive”. Still for that read-out and setting: to `Cc1nc2ccccn2c1P(=S)(N1CCCCC1)N1CCCCC1` belongs “inactive”; to `COc1cccc(N2C(=O)NC(=O)/C(=C\c3ccc([N+](=O)[O-])s3)C2=O)c1`, 35.5 µM (active); to `C=Cn1ccnc1P(=S)(c1cc(N(CC)CC)ns1)c1nccn1C=C`, “inactive”. For the compound `O=c1[nH]c(=O)n(Cc2ccccc2)c(O)c1/C=N/Nc1c(F)c(F)c(F)c(F)c1F`, the Potency entry was “inactive”.

Consider `CCC(C)n1c(O)c(/C=N/Nc2nc3c(c(=O)n(C)c(=O)n3C)n2C)c(=O)[nH]c1=S` (stereo not drawn), for which the Potency was 79.4 µM (active). For `O=C(COC(=O)c1ccccc1)Nc1ccccc1Sc1ccccc1`, the Potency result was “inactive”. On to `CC1CNCCN1c1ccc(Cl)cc1` (stereo not drawn), for which the Potency result was “inactive”. Take `O=C(C1CCN(CC2CCCCC2)CC1)N1CCCC1`: the Potency was 50.1 µM (active). The same measure, in the same setting: the result for `Cc1cccc(Cn2cccc(C(=O)Nc3ccc4c(c3)OCCO4)c2=O)c1` reads “inactive”; that for `CNC(=O)O/N=C(\N)Cc1csc2ccc(Cl)cc12`, “inactive”.

`Nc1ccc([N+](=O)[O-])cc1`: the Potency result was “inactive”.

Turning to `Cc1ccccc1NC(=O)COC(=O)c1cc(C)n(C2CC2)c1C`, the Potency entry was “inactive”. For the compound `CC[N+](CC)(CC)CCCCCCCCCC[N+](CC)(CC)CC`, the Potency entry is “inactive”.

Regarding `O=C1NC(=O)C(CCOc2ccccc2)(CCc2ccccc2)C(=O)N1`, the Potency result is “inactive”. On the same count and under the same terms, the result for `COc1ccc(-n2c(O)c(C(C)=Nc3ccc4c(c3)CCC4)c(=O)[nH]c2=O)cc1` reads “inactive”. Turning to `COC1=C[C@@H]2[C@@H]3Cc4ccc(OC)c(O)c4[C@]2(CCN3C)CC1=O`, the Potency entry is “inactive”. Still for that read-out and setting: the result for `CCN1CCN(Cc2cc(OC)c3c(c2)OCO3)CC1` reads “inactive”; that for `O=C(O)C1CSC(c2cccnc2)N1` (stereo not drawn), 7.94 µM (active). Consider `CC(=O)C1(O)CCC2C3CCC4=C(Cl)C(=O)CCC4(C)C3CCC21C` (stereo not drawn), for which the Potency entry is “inactive”.

On to `COc1ccccc1-n1c(O)c(C=NC2CC2)c(=O)[nH]c1=O`, for which the Potency result is “inactive”.
